Reference: PubChem BioAssay (NCI)
Compounds without any hit were thinned out: in the full panel of roughly 83,000, 20% have a hit.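 Cells were grown in 96-well plates and exposed to the test compound at a single concentration for 48 hours; results are reported as percent growth, with values below 10 considered active.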 Activity calls are given as the source filed them.

The molecules below were run on T-47D breast (assay: NCI-60 one-dose screen, 48 h (100 = growth as untreated, 0 = no growth, -100 = all killed)). Details: 10 µM unless noted.

How did the growth turn out when `CC1=C(C(=O)Nc2ccccc2)C(c2cccc3ccccc23)n2c(nc3ccccc32)N1` (stereo not drawn) was run?
Its growth is 88.9% (inactive).

For `COc1ccc2nc(NC(=O)c3ccc(N(C)C)cc3)sc2c1`, which growth is on record?
Its growth is 69% (inactive).

With `C[C@H]1[C@@H](CC(=O)N[C@@H](Cc2coc3ccccc23)B(O)O)O[C@@H]2OC3(C)CC[C@H]4[C@H](C)CC[C@@H]1[C@@]24O3` as the molecule, how does the growth read?
The growth was 27.1% (inactive).

`Fc1ccc(N2CC(Cn3c(C(F)(F)F)cc4c(Cl)ncnc43)C2)c(F)c1` was tested. Which growth did it give?
Its growth is 56.8% (inactive).

How did the growth turn out when `Cn1cc(-c2cc(N)n3nc(-c4c[nH]c5ccc(F)cc45)cc3n2)c2cc(Br)cnc21` was run?
The growth was 54.5% (inactive).

Which growth does the source give for `O=C1Nc2ccc(F)cc2/C1=C/C(=O)c1cc2ccccc2oc1=O` here?
The growth was 93.4% (inactive).

How did the growth turn out when `O=C(CSc1nc2ccccc2c(=O)[nH]1)NNC(=O)c1ccccc1Cl` was run?
The growth was 92.4% (inactive).

For `CCCCNc1ccc2c3c(cccc13)C(=O)N(NCC(O)COc1ccc3c(C)cc(=O)oc3c1)C2=O` (stereo not drawn), which growth is on record?
The growth was 80.8% (inactive).

Which growth does the source give for `COc1cc(CNC(=O)C[C@H](C)CCC=C(C)C)ccc1OCc1cn(-c2ccccc2Cl)nn1` here?
The growth was 9.14% (active).

`Cc1cccc(-c2ccccc2Oc2ccc3nnc(Cl)n3n2)c1` was tested. Which growth did it give?
The growth was 111% (inactive).

For `CCOc1ccccc1[C@H]1C(C(=O)c2ccc(Cl)cc2)C2(N[C@@H]1c1ccccc1)C(=O)Nc1ccccc12` (stereo partly drawn), which growth is on record?
Its growth is 10% (inactive).

How did the growth turn out when `CCc1ccccc1-c1nc(CN[C@@H]2C[C@@H]3C[C@H]([C@H]2C)C3(C)C)c(C)o1` was run?
The growth was -60.3% (active).

With `COc1cc(C=O)ccc1OC(=O)c1cc(-c2ccc(C)cc2)n(-c2ccc(S(C)(=O)=O)cc2)n1` as the molecule, how does the growth read?
The growth was 105% (inactive).

How did the growth turn out when `COC(=O)c1ccc(-c2c(-c3ccccc3)c(F)c3oc(C(=O)OC)c(N)c3c2-c2ccccc2)cc1` was run?
Its growth is 64.5% (inactive).

How did the growth turn out when `C#CCN(C)CCCOc1ccc(N(C)C(=O)c2cc(C(C)C)c(O)cc2O)cc1Cl` was run?
The growth was 11% (inactive).

`COc1c2c(c(Br)c3c1C(CCc1ccccc1)N(C)CC3)OCO2` (stereo not drawn) was tested. Which growth did it give?
Its growth is 33.6% (inactive).

`CN(C(=O)CN1C(=O)/C(=C/c2ccco2)SC1=S)C1CCS(=O)(=O)C1` (stereo not drawn) was tested. Which growth did it give?
Its growth is 75.7% (inactive).

How did the growth turn out when `COc1ccc(-c2nnc3c(/C=C/c4ccc(Br)cc4)nc4ccccc4n23)cc1` was run?
The growth was 64.2% (inactive).

`CN(C)c1nc(NCCNS(=O)(=O)c2ccc(C3=Nc4c(N)nc(N)nc4NC(c4ccc(Cl)cc4)C3)cc2)nc(N2CCOCC2)n1` (stereo not drawn) was tested. Which growth did it give?
Its growth is 43% (inactive).

`CC1=C(C(=O)OCc2ccccc2)C(c2cccc3ccccc23)n2c(nc3ccccc32)N1` (stereo not drawn) was tested. Which growth did it give?
Its growth is 30.2% (inactive).

With `NNc1ncnc2sc3c(c12)CCN(Cc1ccccc1)C3` as the molecule, how does the growth read?
The growth was 24.8% (inactive).

How did the growth turn out when `c1n[nH]cc1-c1nc2ccc3[nH]ncc3c2c2c1CC1(CC2)COC1` was run?
Its growth is 26.8% (inactive).

How did the growth turn out when `CC[C@]12C=CCN3CC[C@]4(C(=C(C(=O)OC)C1)Nc1cc(OC)c([C@@H]5[C@H]6O[C@H]6[C@@]6(CC)CC(C(=O)OC)=C7Nc8cc(OC)ccc8[C@@]78CCN5[C@@H]68)cc14)[C@@H]32` was run?
The growth was 25.7% (inactive).

`COc1sc(/C=N/NC(=O)c2[nH]c3ccc(Br)cc3c2-c2ccccc2)cc1Br` was tested. Which growth did it give?
The growth was 62% (inactive).

For `Cc1nc(Nc2ccccn2)sc1C1=NNC(c2ccccc2F)C1` (stereo not drawn), which growth is on record?
Its growth is 33.5% (inactive).

How did the growth turn out when `CN1CCN(c2ccc3c4c(cccc24)C(=O)N(c2cccc(-c4nn(-c5ccccc5)cc4-c4nc5ccccc5s4)c2)C3=O)CC1` was run?
The growth was 109% (inactive).

`Cc1ccc2c(c1)nc(-c1ccccc1)n2CC(=O)N=Nc1c(O)[nH]c2ccc(Cl)cc12` was tested. Which growth did it give?
The growth was -79.4% (active).

Which growth does the source give for `O=C(N/N=C/c1ccc(Br)o1)c1[nH]c2ccc(Br)cc2c1-c1ccccc1` here?
Its growth is 27.1% (inactive).

How did the growth turn out when `COc1cc(/C=C/C(=O)c2ccc(S(=O)(=O)NCCNc3nc(N(C)C)nc(N4CCOCC4)n3)cc2)cc(OC)c1OC` was run?
The growth was 29.9% (inactive).

`COc1cc(/C=C/C(=O)c2cnn(-c3cc(=O)[nH]c4ccccc34)c2C)cc(OC)c1OC` was tested. Which growth did it give?
The growth was 10.7% (inactive).

How did the growth turn out when `Cc1ccccc1Nc1nnc(-c2c[nH]c3ccccc23)o1` was run?
Its growth is 39.7% (inactive).

`O=CNc1ccc(-n2cnc3cc(-c4ccc(O)cc4)ccc32)cc1` was tested. Which growth did it give?
The growth was 63.6% (inactive).

With `C#CCN(C)CCCOc1ccc(N(CC)C(=O)c2cc(C(C)C)c(O)cc2O)cc1Cl` as the molecule, how does the growth read?
The growth was 10.1% (inactive).

Which growth does the source give for `CCOC(=O)/C(F)=C/C1CC1CCc1ccc(OCC)cc1` (stereo not drawn) here?
Its growth is 74.7% (inactive).

With `O=C(CSc1nc2c(c(=O)[nH]1)CCCC2)Nc1ccccc1C(=O)O` as the molecule, how does the growth read?
Its growth is 105% (inactive).

For `O=C1CCC(N2C(=O)c3cccc(NCCCCCC(=O)N4CCN(c5ccc6nc7c(nc6c5C(F)(F)F)C(=O)c5ncccc5C7=O)CC4)c3C2=O)C(=O)N1` (stereo not drawn), which growth is on record?
Its growth is -41.1% (active).

For `O=C(c1cc2cc(OCCCN3CCC3)ccc2[nH]1)N1C[C@@H](CCl)c2c1cc(OCc1ccccc1)c1ccccc21`, which growth is on record?
Its growth is -11.6% (active).

Which growth does the source give for `CC(C)C[C@H](NC(=O)CNC(=O)C[C@H]1O[C@@H]2OC3(C)CC[C@H]4[C@H](C)CC[C@@H]([C@H]1C)[C@@]24O3)B(O)O` here?
The growth was -30.8% (active).
